# High-throughput results deposited in PubChem BioAssay by several laboratories.
# Calb FLC – affects C. albicans growth with fluconazole; 300,000 compounds, 0.57% hits; C. albicans CaCi-2 (fluconazole-resistant clinical isolate) + fluconazole, Alamar Blue growth, 48 h; growth inhibition, % (test concentration not listed); AID 1979;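 active = growth inhibition above about 58% in most replicates, limit read from the data, passing the limit was not always enough; inconclusive = exactly half the replicates above a set limit; inactive = most replicates below a set limit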;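 note: all wells also contain fluconazole at 8 µg/ml as a sub-toxic cotreatment; 0% = median of DMSO wells and 100% = median of geldanamycin control wells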
# 697 NFkB inh – inhibitors of the PMA/ionomycin-induced NF-kB reporter in 697 B cells; 697 B-cell NF-kB luciferase reporter, 16 h; inhibition, % at 4 µM; 330,000 compounds, 0.33% hits; AID 435022; in the data active = inhibition above about 35%
# Beta cell apopt – beta cell apoptosis inhibition | 300,000 compounds, 0.8% hits | protection from apoptosis, % (test concentration not listed) | INS-1E cytokine-induced death, ATP luminescence, 48 h; percent of positive-control rescue, neutral wells zero;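 active = Every replicate reaches about 75%, or at least half do and their mean reaches it too, limit read from the data; inconclusive = At least half of replicates reach the limit but their mean does not; inactive = Under half of replicates reach the limit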;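 note: 0% = cytokine-treated negative control wells and 100% = positive control rescue; higher means more ATP so stronger rescue from cytokine killing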
# Shn3 inh set2 – reduces Shn3 3'UTR luciferase signal in osteoblasts; Clone20 osteoblast Shn3 3'UTR firefly luciferase, 24 h; inhibition, % at 12.5 µM; 360,000 compounds, 0.52% hits;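 active = mean inhibition of at least 75% with every replicate also reaching 75%; inconclusive = mean inhibition at least 75% but some replicate below; inactive = mean inhibition below 75%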;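 note: 0% = median of neutral control wells and 100% = pilot-screen positive control compound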
# Jurkat NFkB inh – inhibitors of the PMA/ionomycin-induced NF-kB reporter in Jurkat cells; AID 435003; 330,000 compounds, 0.53% hits; PMA/ionomycin-induced NF-kB luciferase reporter, luminescence; inhibition, % at 4 µM; in the data active = inhibition above about 50%
# An asterisk follows results filed as active; ? = inconclusive; · = no result given. In the library only some 2% were active in any assay of this set; here they are far more common.
SMILES,Calb FLC,697 NFkB inh,Beta cell apopt,Shn3 inh set2,Jurkat NFkB inh
CC(=O)Nc1cccc(OCC(O)Cn2c(C)nc3ccccc32)c1 (configuration not stated),0,3,-3,4,1
Cc1n[nH]c(=O)c2c(NC(=O)CSc3nc4ccccc4c(=O)n3C(C)C)oc(C)c12,-6,18,-2,10,7
CC1CCC(NC(=O)CN2C(=O)NC(C)(C)C2=O)CC1 (configuration not stated),-6,2,2,-12,3
CCC(=O)OCCNc1cc(Sc2nc3ccccc3s2)c2nonc2c1[N+](=O)[O-],0,10,22,49,-10
CCOC(=O)[C@@H]1[C@H]2COc3cc(OC)ccc3[C@H]2N2C(=O)N(c3ccc(C(F)(F)F)cc3)C(=O)[C@@]12C,1,11,-1,-10,8
Cc1ccc(NS(=O)(=O)c2ccc(CCC(=O)NCc3ccccn3)cc2)cc1,-5,-10,-1,5,12
CCCCN(CCCC)C(=S)N/N=C/c1c(C)[nH]n(-c2ccccc2)c1=O,62,-5,87*,55,-9
CNc1cccc(-c2ccc(N3CCN(C)CC3)nc2)n1,·,·,·,-96,·
COc1ccc(/C=N/Nc2ncnc(Cl)c2N)cc1OC,-2,13,-14,-17,-1
O=C(O)c1cnc(-c2ccccc2)nc1Sc1ccc(Cl)cc1Cl,106*,3,·,0,2
Oc1ccc(O)c2c1C1c3ccccc3C2c2ccccc21,78*,3,-13,·,-8
NC(=O)c1ccc(N2CCN(S(=O)(=O)c3cccs3)CC2)c([N+](=O)[O-])c1,·,-8,82*,85,-17
O=C1C(Cl)=C(NCc2cccnc2)C(=O)c2ccccc21,-6,-13,84*,-9,-1
CCN1C/C(=C\c2cccc([N+](=O)[O-])c2)C(=O)/C(=C/c2cccc([N+](=O)[O-])c2)C1,·,·,·,95*,·
Cc1ccc(C(=O)N[C@@H](Cc2ccccc2)C(=O)N2CCC3(CC2)NCCc2[nH]cnc23)cc1C,14,0,-1,7,-3
COc1cc(OC)c(C(=O)N/N=C/c2ccoc2)cc1OC,7,13,-2,-14,-12
CCCOc1ccc(CSc2nc3ccccc3[nH]2)cc1,15,-77,112*,40,-23
CSc1nnc(-c2ccco2)n1-c1ccccc1,-20,-3,-1,89*,-1
CCOc1ccc(NC2=CC(=O)C(=O)c3ccccc32)cc1,·,·,·,12,·
CC(=NNC(=S)N1CCN(C2CCCCCC2)CC1)c1ccccn1,·,·,·,93*,·
Brc1cccc(-c2nc3ccc(Br)cn3c2Cc2ccccc2)c1,·,·,·,-4,·
O=C(Cc1ccccc1)N/N=C/c1ccccc1Cl,116*,-1,2,-15,-2
O=C1c2ccccc2NC(c2ccc(-c3ccc(Br)cc3)o2)N1O (configuration not stated),102*,-12,9,20,-1
O=C(NNC1CC(=O)N(c2ccc(Cl)cc2)C1=O)c1ccco1 (configuration not stated),6,9,3,10,8
Cc1ccc(Oc2c(C(N)=O)cc([N+](=O)[O-])cc2[N+](=O)[O-])cc1,-7,-10,5,93*,6
SMILES,Calb FLC,697 NFkB inh,Beta cell apopt,Shn3 inh set2,Jurkat NFkB inh
CC(=O)Nc1ccc(NC2=C/C(=N/S(=O)(=O)c3cccs3)c3ccccc3C2=O)cc1,?,-17,101*,96*,18
O=Cc1ccc(OC(=O)Cc2ccc(F)cc2)cc1,2,15,6,·,8
CCCCC[n+]1ccn(C2=C([O-])c3ccccc3C(=O)/C2=N\S(=O)(=O)c2ccccc2)c1,2,24,90*,7,-2
CC(C)Oc1ccc(F)cc1-c1cc(C(=O)NCc2ccc(F)cc2)[nH]n1,·,·,·,-31,·
CN1C[C@@H]2[C@@H]3C(=O)N(Cc4ccccc4)C(=O)[C@@H]3[C@](C)(C1=O)N2C(=O)c1ccccc1,·,·,·,-1,·
COCc1cc(CN2CCCC2)c(O)c2ncccc12,5,-21,5,41,18
CCCOc1ccc(N)cc1N,-3,-14,99*,71,-10
COc1cc(SC)ccc1C(=O)Nc1ncc(Cl)cc1Cl,-2,-54,1,-53,-97
O=C(Cc1ccccc1)N/N=C/c1ccc([N+](=O)[O-])s1,1,7,88*,24,35
[O-][n+]1c2ccccc2c2n1CCN1CCOC21c1ccc(Cl)cc1 (configuration not stated),·,-91,3,-38,-40
